Source: PubChem
Hits are enriched below; roughly 19% of the tested compounds scored in any of these assays.
HT1080 IDH1KD tx – HT-1080 IDH1 knockdown cell toxicity (counter line) | Potency, µM (top dose mostly 46.1 µM), most hits filed as cytotoxic | AID 686971 | 360,000 tested, 2% active | HT-1080 IDH1 knockdown viability, ATP luminescence, 48 h
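Viability of IDH1-knockdown HT-1080 fibrosarcoma cells was assessed by CellTiter-Glo after 48 h at 37 °C with titrated compound; concentration-effect curves were classified by fit quality and response size.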
IL1B secr inh – inflammasome signaling inhibition, IL-1 beta readout | THP-1 LPS/ATP IL-1B secretion, AlphaLISA, 16 h; active compounds read low | activity change, % at 57.5 µM | 360,000 tested, 4.7% active | AID 743279; in the data active means activity change below about -50%; inconclusive means mostly about -30% to -49%
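Secreted IL-1B measured by AlphaLISA bead assay after 16 h compound exposure of THP-1 cells; compounds (final up to 57.5 uM) added 1 h before LPS (250 ng/mL) and ATP (1.25 mM) stimulation; lower signal means less secretion.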
DT40 TDP1 CPT – growth inhibition of DT40 Tdp1-/-;hTDP1 cells with camptothecin (screen for TDP1 inhibitors). AID 686979. 420,000 tested, 12% active. Potency, µM (highest dose often 46.2 µM), hits mostly inhibitors. chicken DT40 Tdp1-/-;hTDP1 cells + 20 nM CPT, ATP luminescence, 48 h; further: nearly all actives have a fitted effect of over 55% in size
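Chicken DT40 Tdp1-/- cells stably complemented with human TDP1 were seeded at 400 cells/well in medium containing 20 nM camptothecin, exposed to pin-transferred compounds, and grown at 37 °C for at least 48 hr. Viability was read as ATP luminescence.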
TDP1 cell noCPT – qHTS for Inhibitors of human tyrosyl-DNA phosphodiesterase 1 (TDP1): qHTS in cells in absence of CPT | Potency, µM (titrated, usually from 46.2 µM), actives largely listed as inhibitors | 420,000 tested, 15% active | DT40 Tdp1-/- hTDP1 cells, no CPT, ATP luminescence, 48 h; further: nearly all actives have a fitted effect of over 55% in size
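Readout: luminescence from CellTiter-Glo after 30 min in the dark at RT. Cells: DT40 Tdp1-/- with stable hTDP1, 400/well. Exposure: compounds alone, ≥48 hr, 37 °C.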
HT1080-NT tox – kills 2HG-producing HT-1080-NT fibrosarcoma cells; HT-1080-NT fibrosarcoma viability, CellTiter-Glo ATP luminescence, 48 h; Potency, µM (series often up to 46.1 µM), most hits filed as cytotoxic; 360,000 tested, 1.6% active; AID 686970;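 further: NT is the 2HG producing partner of a matched IDH1 knockdown line; nearly all actives have a fitted effect of over 55% in size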
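HT-1080-NT; 750 cells/well; 5% FBS RPMI; 48 h compound, 37 degrees C; CellTiter-Glo luminescence; curve fitting and curve-class assignment.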
Each line names hits and unclear results; the compound was inactive in the other large screens; ! = a repeat was not active. Unless noted, the call rests on the fitted dose curve; in most records, active means well fitted curve in the direction sought with a large enough effect; inconclusive means small, poorly fitted or top-dose-only effect, or another doubt; inactive means no such curve, though single readings can be large; an effect the other way counts as inactive or inconclusive.

COc1ccc(NC(=O)CC(C(=O)O)C(C)c2ccccc2)cc1 (configuration not stated)	none
CCCC(=O)Nc1nn(C)c2nc3c(C)cccc3cc12	none
CN1CCN(CCCNC(=O)c2cc3c(=O)n(C)c4ccccc4c3s2)CC1	IL1B secr inh -81, DT40 TDP1 CPT 8.2µM, TDP1 cell noCPT 12µM, HT1080-NT tox inconclusive
O=C(O)CN(CC(=O)O)CC1=CC2C(=CC1=O)Oc1cc(O)c(CN(CC(=O)O)CC(=O)O)cc1C21OC(=O)c2ccccc21 (configuration not stated)	TDP1 cell noCPT inconclusive (no result: HT1080 IDH1KD tx, IL1B secr inh, HT1080-NT tox)
Cc1ccc(C)c(N2CCN(c3nccn4nc(-c5ccc(Br)cc5)cc34)CC2)c1	none (no result: HT1080 IDH1KD tx, IL1B secr inh, HT1080-NT tox)
Cc1ccc(S(=O)(=O)N2CCN(Cc3ccccc3C(F)(F)F)CC2)cc1	none
CCOC(=O)N1CCC2CC1c1cc(-c3cccc(OC)c3)ccc12 (configuration not stated)	DT40 TDP1 CPT inconclusive, TDP1 cell noCPT inconclusive
CC(O)COCC1OC2OC3C(COCC(C)O)OC(OC4C(COCC(C)O)OC(OC5C(COCC(C)O)OC(OC6C(COCC(C)O)OC(OC7C(COCC(C)O)OC(OC8C(COCC(C)O)OC(OC1C(OCC(C)O)C2OCC(C)O)C(OCC(C)O)C8OCC(C)O)C(OCC(C)O)C7OCC(C)O)C(OCC(C)O)C6OCC(C)O)C(OCC(C)O)C5OCC(C)O)C(OCC(C)O)C4OCC(C)O)C(OCC(C)O)C3OCC(C)O (configuration not stated)	none (no result: HT1080 IDH1KD tx, IL1B secr inh, HT1080-NT tox)
CCCCn1c(SCc2ccc(Cl)cc2)nc2c1c(=O)[nH]c(=O)n2C	HT1080 IDH1KD tx inconclusive, DT40 TDP1 CPT 13µM, TDP1 cell noCPT 13µM
O=C1NC(Cc2ccc(O)cc2)c2nc3cc(F)c(F)cc3c(=O)n2-c2ncccc21 (configuration not stated)	HT1080 IDH1KD tx 21µM, HT1080-NT tox inconclusive
COc1ccc(NC(=O)CN(C)CC(=O)Nc2sc3c(c2C(N)=O)CCC3)cc1	DT40 TDP1 CPT 21µM, TDP1 cell noCPT inconclusive
CCOc1cc(C(=O)NN2CCOCC2)cc(OCC)c1OCC	HT1080-NT tox inconclusive
Cc1ccc(NC(=O)C2CCCN2c2nn3c(=O)cc(C)nc3s2)cc1 (configuration not stated)	TDP1 cell noCPT inconclusive
Cc1cccc(C(CC(=O)O)NC(=O)C(F)(F)F)c1 (configuration not stated)	none
COc1ccc(C(=O)NCCn2cc(SCC(=O)Nc3nnc(C)s3)c3ccccc32)cc1	DT40 TDP1 CPT inconclusive, TDP1 cell noCPT inconclusive
O=C(O)c1ccc(/C=C(\c2nc3ccccc3[nH]2)c2nc3ccccc3s2)cc1	HT1080 IDH1KD tx 18µM, IL1B secr inh -70, DT40 TDP1 CPT inconclusive, HT1080-NT tox inconclusive
O=C(c1ccc(Cl)cc1)C(Cn1cncn1)C(Sc1ccccc1)c1ccccc1 (configuration not stated)	HT1080 IDH1KD tx inconclusive, IL1B secr inh -61, DT40 TDP1 CPT inconclusive, TDP1 cell noCPT inconclusive, HT1080-NT tox inconclusive
COCCCN1C(=O)C(CC(=O)NC2CCCC2)CC(C(=O)N(C(C)C)C(C)C)=C1C (configuration not stated)	IL1B secr inh inconclusive
COc1ccc(OCc2cc(C(=O)N3CCCC(CO)C3)no2)c2ccccc12 (configuration not stated)	DT40 TDP1 CPT inconclusive, TDP1 cell noCPT 14.6µM
CCN(CC)c1nc(C)nc2c1cnn2CCc1ccccc1	IL1B secr inh inconclusive, DT40 TDP1 CPT inconclusive, TDP1 cell noCPT 14.6µM
O=C1CCC([N+](=O)[O-])C(c2ccc3c(c2)OCO3)N1 (configuration not stated)	none
CCCNC(=O)c1ccc(C)c(NC(=O)C2=C(C)OCCS2)c1	HT1080-NT tox inconclusive
Fc1ccc(NC(=S)Nc2ccc(Cl)cc2Cl)cc1	IL1B secr inh -87.1, DT40 TDP1 CPT inconclusive, TDP1 cell noCPT 25.9µM
Cc1cc(N2CCN(C)CC2)nc2ccc(NC(=O)c3ccccc3F)cc12	HT1080 IDH1KD tx inconclusive, IL1B secr inh -56, DT40 TDP1 CPT 18µM!, TDP1 cell noCPT inconclusive
CCn1ccnc1CN(C)C(=O)c1cc(COc2ccc(OC)c3ccccc23)on1	HT1080 IDH1KD tx inconclusive, DT40 TDP1 CPT 14.6µM, TDP1 cell noCPT inconclusive
CCN(CC)CCNC(=O)CSc1nc2nc(C)c(Cc3ccccc3)c(C)n2n1	none (no result: HT1080 IDH1KD tx, IL1B secr inh, HT1080-NT tox)
Cn1c(NCCO)nc2c1c(=O)n(Cc1ccccc1Cl)c(=O)n2C	none (no result: HT1080 IDH1KD tx, IL1B secr inh, HT1080-NT tox)
CCCC(=O)NC(c1ccc(OC)cc1)c1ccc2cccnc2c1O (configuration not stated)	HT1080 IDH1KD tx inconclusive, DT40 TDP1 CPT 2.3µM, TDP1 cell noCPT 2.6µM
CCc1cc(C(=O)N2CCCC(N3CCN(c4cccc(C(F)(F)F)c4)CC3)C2)n(C)n1 (configuration not stated)	DT40 TDP1 CPT 12µM, TDP1 cell noCPT 12µM
